# Assays:
# Conditions in all cases: concentration: 1 μM, replicates: in singlicate; n = 1
# [1] = system: PIP5K1A
# [2] = system: PIP5K1C
# [3] = system: PIP5K2B
# [4] = system: T1, PIP5K2C
# T1 construct: gene PIP4K2C
# [5] = system: T2, PKAC-alpha
# T2 construct: gene PRKACA
# [6] = system: T3, PKAC-beta
# T3 construct: gene PRKACB
# [7] = system: PKMYT1
# [8] = system: PKN1
# [9] = system: PKN2
# [10] = system: PLK1
# [11] = system: PLK2
# [12] = system: PLK3
# [13] = system: PLK4
# [14] = system: PRKCD
# [15] = system: PRKCE
# [16] = system: PRKCH
# [17] = system: PRKCI
# [18] = system: PRKCQ
# [19] = system: PRKD1
# [20] = system: PRKD2
# 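Also: KINOMEscan kinase panel screen.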
SMILES,%Inh [1] [%],%Inh [2] [%],%Inh [3] [%],%Inh [4] [%],%Inh [5] [%],%Inh [6] [%],%Inh [7] [%],%Inh [8] [%],%Inh [9] [%],%Inh [10] [%],%Inh [11] [%],%Inh [12] [%],%Inh [13] [%],%Inh [14] [%],%Inh [15] [%],%Inh [16] [%],%Inh [17] [%],%Inh [18] [%],%Inh [19] [%],%Inh [20] [%]
COc1cc(Nc2nccc(N3CCC(NC(=O)Nc4cccc(C(C)=O)c4)C3)n2)cc(OC)c1OC (stereo not shown) [GSK1379753],0,46,5,86,0,0,0,0,0,0,0,0,54,5,0,0,25,0,0,0
COc1cccc(C(=O)Nc2cccc(Oc3ccc4nc(NC(=O)C5CC5)cn4n3)c2)c1,0,10,0,28,6,47,0,0,4,0,0,14,5,25,0,0,40,0,0,44
COc1ccc(-c2coc3ccc(-c4nnc(SCc5ccc(OC)c(C(F)(F)F)c5)o4)cc23)cc1,0,0,4,0,15,3,17,24,3,0,15,14,8,9,0,0,0,0,0,0
Cl.c1ccc(-c2ccc3c(Nc4ccc5[nH]ccc5c4)ccnc3c2)nc1 [GW440138],50,66,8,65,0,0,0,0,0,0,0,0,9,0,11,12,0,0,1,2
CN(C)S(=O)(=O)c1cc(-c2ccc3nccc(-c4cccc(S(N)(=O)=O)c4)c3c2)cnc1N [GSK1669921],0,36,21,85,3,10,0,57,0,33,2,0,0,0,15,29,7,10,0,0
COc1ccc(Nc2nccc(N3CCC(NC(=O)Nc4cccc(OC)c4)C3)n2)cc1 (stereo not shown) [GSK1379742],0,44,14,16,1,0,0,0,0,5,0,0,0,1,0,5,0,0,3,0
Cl.c1ccc(-c2ccc3c(Nc4ccc5[nH]ncc5c4)ccnc3c2)nc1 [GW440137],18,30,0,55,0,0,0,15,0,0,0,0,7,4,5,0,17,0,3,12
CN1CCN(CCCNc2nccc(-c3c(-c4ccc(F)cc4)nn4cc(C(F)(F)F)ccc34)n2)CC1 [GW621581],0,11,0,0,0,9,0,12,0,0,0,0,12,7,0,20,19,7,47,34
CSc1cccc2c(-c3ccncn3)c(-c3ccc(F)cc3)nn12 [GW514786],0,47,8,8,14,36,6,0,0,7,40,0,2,0,11,6,5,19,0,2
O=C(NC1CCN(c2ccnc(Nc3ccc(F)cc3)n2)C1)c1cc2ccccc2s1 (stereo not shown) [GSK1379716],7,60,0,42,0,0,6,0,0,7,0,0,1,0,2,30,15,16,21,28
O=C(Nc1n[nH]c2cc(-c3ccoc3)ccc12)C1CC1 [SB-738481],28,0,18,0,0,2,0,0,22,3,3,12,10,4,12,0,0,0,0,0
COCCOCCOc1cc2ncc3c4ccc(C#N)cc4[nH]c3c2cc1OC,36,63,74,60,0,0,28,17,63,0,0,0,13,0,11,0,33,35,0,0
O=C(Nc1cccc(Oc2ccc3nc(NC(=O)C4CC4)cn3n2)c1)c1ccccc1C(F)(F)F,39,33,0,34,0,34,0,0,0,0,0,4,0,3,6,0,28,0,0,0
COc1ccc(Nc2nccc(NCCNC(=O)c3cc4ccccc4s3)n2)cc1 [GSK1379896],0,48,22,24,0,0,0,0,0,7,0,0,0,0,2,0,25,9,0,0
O=C(Nc1n[nH]c2nc(-c3ccc(O)cc3)ccc12)C1CC1 [SB-710363],21,83,56,0,0,18,0,19,23,0,10,0,30,37,45,19,0,16,0,0
COc1cc(Nc2nccc(-c3c(-c4cccc(NC(=O)c5c(F)cccc5F)c4)nn4ccccc34)n2)cc(OC)c1OC [GSK323521],0,45,23,27,0,6,4,12,6,2,0,0,6,31,17,22,27,15,8,7
C[C@@H]1CC[C@@H](C(=O)Nc2ccccc2)CN1c1cc(-c2ccc3c(N)n[nH]c3c2)nc(N)n1 [GSK2286062],0,18,3,4,0,0,16,0,0,0,0,0,0,9,6,14,15,0,0,23
